The values that follow come from PubChem BioAssay (NCI).

Among the test systems are T-47D breast; BT-549 breast; MDA-MB-435 melanoma; SW-620 colon; MCF7 breast; HCT-116 colon; HCC-2998 colon; KM12 colon.
Holding throughout (test): NCI-60 one-dose screen, 48 h (100 = growth as untreated, 0 = no growth, -100 = all killed)
Common to all, as to details: 10 µM unless noted

Compounds without any hit were thinned out: in the full panel of roughly 83,000, 20% have a hit.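 Each cell line was grown in a 96-well plate and treated with one concentration of compound for 48 hours. Values below 10 were considered active.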 A number with no mark means an inactive call. The source made the active and inactive calls.

Consider `CSc1ccc(C(=O)C[n+]2cccc(C)c2)cc1`, for which the growth in the assay with T-47D breast was 90.6%; with BT-549 breast, 104%; with MDA-MB-435 melanoma, 104%; with SW-620 colon, 102%; in the assay on MCF7 breast it was 97.2%; in the assay on HCT-116 colon it was 101%. Further, the growth in the assay on HCC-2998 colon is 115%; with KM12 colon it was 100%.
In the case of `Cc1ccc(/C=C2/C(=O)Nc3cc(Cl)c(-c4csc(N)n4)cc32)cc1`, the growth is 34.9% in the assay with T-47D breast; 53.4% in the assay with BT-549 breast; -9.13% (active) in the assay with MDA-MB-435 melanoma; 58.6% in the assay with SW-620 colon; 35.8% in the assay on MCF7 breast; 66% in the assay on HCT-116 colon. Moreover, the growth in the assay with HCC-2998 colon was 91.4%; in the assay with KM12 colon, 44.5%.
On to `CCN(CC)CCNCC(O)Cc1ccc(OC)cc1` (stereo not drawn), for which the growth was 91.5% in the assay with T-47D breast; 83.9% with BT-549 breast; 108% in the assay on MDA-MB-435 melanoma; 103% in the assay with SW-620 colon; 103% with MCF7 breast; 82.4% in the assay on HCT-116 colon. Also, the growth with HCC-2998 colon was 101%; in the assay with KM12 colon, 106%.
`CS(=O)(=O)Nc1cccc(-c2ccc3ncnc(Nc4ccc(F)c(Cl)c4)c3c2)c1`: the growth was -21.7% (active) with T-47D breast; 35.4% in the assay on BT-549 breast; 38.7% with MDA-MB-435 melanoma; 7.1% (active) in the assay on SW-620 colon; 15.3% in the assay with MCF7 breast; 16.1% in the assay on HCT-116 colon. The figures for the growth in the assay on HCC-2998 colon and in the assay with KM12 colon were 20.2% and 21.6%, respectively.
As for `COC1=C(OC)C(=O)C=CC1=O`, the growth with T-47D breast was 99.5%; with BT-549 breast, 94.4%; with MDA-MB-435 melanoma, 116%; in the assay with SW-620 colon, 77.8%; in the assay with MCF7 breast, 94.3%; in the assay with HCT-116 colon, 64.4%. The values for the growth with HCC-2998 colon and in the assay on KM12 colon were 125% and 104%, respectively.
Take `CC12CCC3C(CCC4CC(O)CCC43C)C1C/C(=C/O)C(=O)O2` (stereo not drawn): the growth in the assay on T-47D breast is 106%; in the assay on BT-549 breast it was 109%; in the assay with MDA-MB-435 melanoma it was 111%; with SW-620 colon, 102%; with MCF7 breast, 102%; in the assay with HCT-116 colon, 104%. The figures for the growth in the assay with HCC-2998 colon and in the assay on KM12 colon were 103% and 97.8%, respectively.
As to `CC1(C)N=C(N)N=C(N)N1c1ccc(F)c(C(F)(F)F)c1`, the growth was 91.1% in the assay on T-47D breast; 61.5% in the assay with BT-549 breast; 40.6% in the assay with MDA-MB-435 melanoma; 30.2% in the assay with SW-620 colon; 26.8% with MCF7 breast; 19.8% in the assay with HCT-116 colon. In addition, the figures for the growth in the assay with HCC-2998 colon and in the assay with KM12 colon were 34.3% and 27.2%, respectively.
As to `CCCCCCCC(=O)SCC/C=C/[C@@H]1CC(=O)NCc2nc(cs2)C2=N[C@@](C)(CS2)C(=O)N[C@@H](C(C)C)C(=O)N1`, the growth with T-47D breast is -25.6% (active); with BT-549 breast it was 40.1%; in the assay on MDA-MB-435 melanoma, 6.04% (active); in the assay on SW-620 colon, 26.9%; in the assay on MCF7 breast, 13.2%; in the assay on HCT-116 colon, -30.3% (active). The figures for the growth with HCC-2998 colon and in the assay on KM12 colon were -6.96% (active) and 8.82% (active), respectively.
For `CC(C)(C)OC(=O)N1CC(Cn2cc(C(F)(F)F)c3c(Cl)ncnc32)C1`, the growth is 42.6% in the assay on T-47D breast; -91.1% (active) in the assay on BT-549 breast; -83.4% (active) in the assay on MDA-MB-435 melanoma; -37.6% (active) in the assay on SW-620 colon; -32.7% (active) in the assay on MCF7 breast; -84.5% (active) in the assay on HCT-116 colon. Moreover, the growth with HCC-2998 colon was -89.2% (active); in the assay on KM12 colon it was -50.4% (active).
For `COc1ccc(-c2nn(-c3ccc(NC(=O)c4cc(C(F)(F)F)cc(C(F)(F)F)c4)cc3)cc2-c2ccncc2)cc1Cl`, the growth with T-47D breast was 52.9%; in the assay on BT-549 breast, 71%; with MDA-MB-435 melanoma, 67.4%; in the assay on SW-620 colon, 72.1%; in the assay on MCF7 breast it was 66.9%; in the assay on HCT-116 colon it was 42.7%. The growth was 77.5% in the assay with HCC-2998 colon and 53.2% with KM12 colon.
For the compound `CC(C(=O)O)N1C(N)=NNC1c1ccccc1O` (stereo not drawn), the growth in the assay on T-47D breast was 59.7%; with BT-549 breast, 104%; in the assay with MDA-MB-435 melanoma, 104%; in the assay on SW-620 colon, 95.7%; in the assay on MCF7 breast it was 80.4%; with HCT-116 colon, 87.4%. The growth was 92.7% with HCC-2998 colon and 93.9% in the assay with KM12 colon.
Turning to `Cc1ccc2oc(=O)cc(C3C(C#N)=C(N)Oc4c3ccc3ccccc43)c2c1` (stereo not drawn), the growth in the assay with T-47D breast was 69%; in the assay with BT-549 breast, 70.2%; in the assay on MDA-MB-435 melanoma, 6.57% (active); with SW-620 colon, 55%; in the assay on MCF7 breast it was 42.1%; in the assay with HCT-116 colon it was 69.2%. For the same compound, the growth was 91.4% with HCC-2998 colon and 55.1% in the assay on KM12 colon.
Turning to `Nc1ncnc2c1ncn2C1OC(COC(c2ccccc2)(c2ccccc2)c2ccccc2)C(O)C1O` (stereo not drawn), the growth in the assay on T-47D breast is 103%; with BT-549 breast, 94%; in the assay on MDA-MB-435 melanoma, 99.6%; in the assay with SW-620 colon, 98%; with MCF7 breast, 94.2%; in the assay with HCT-116 colon it was 92.4%. In addition, the values for the growth in the assay on HCC-2998 colon and with KM12 colon were 78.9% and 99.2%, respectively.
As to `Cc1ccc(-c2cn3cc([N+](=O)[O-])ccc3n2)cc1`, the growth in the assay with T-47D breast was 46.6%; in the assay on BT-549 breast it was 53.9%; in the assay with MDA-MB-435 melanoma, 70.8%; with SW-620 colon, 100%; in the assay on MCF7 breast it was 34.8%; in the assay on HCT-116 colon it was 70.3%. The growth with HCC-2998 colon was 88%; in the assay on KM12 colon, 91.4%.
In the case of `NC(=S)NNC1CCCCC1`, the growth was 80% in the assay on T-47D breast; 88.4% with BT-549 breast; 106% in the assay with MDA-MB-435 melanoma; 99.7% in the assay with SW-620 colon; 88.8% with MCF7 breast; 91.8% in the assay with HCT-116 colon. Further, the growth in the assay with HCC-2998 colon was 100%; in the assay on KM12 colon, 99.9%.
`COc1cc(Cn2cc3c(c2)-c2onc(CO)c2CC3)cc(OC)c1OC`: the growth with T-47D breast was 93.2%; in the assay with BT-549 breast, 98.6%; with MDA-MB-435 melanoma, 72%; with SW-620 colon, 87%; with MCF7 breast, 86.8%; with HCT-116 colon it was 84%. The results for the growth in the assay on HCC-2998 colon and with KM12 colon were 101% and 90.9%, respectively.
